Experiment [1] can be described thus: qHTS assay to identify small molecule agonists of the hypoxia (HIF-1) signaling pathway - cell viability counter screen (AID 1224844; calls by dose curve; note: nearly all actives have a fitted effect of over 50% in size; note: potency is the fitted concentration of half-maximal effect). In short, it runs like this:
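In this counter screen, HRE-bla ME-180 cell viability after 17 hrs of compound exposure at 37C was read by CellTiter-Glo luminescence, multiplexed with the beta-lactamase reporter measurement.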
Background: Quantitative high-throughput screening tests each substance at several concentrations.

The nature of experiment [2]: qHTS assay to identify small molecule agonists of H2AX (AID 1224845; active = well fitted activation curve with a large enough effect in the signal ratio in the repeat runs, not every such curve was filed as active; the % refers to the signal ratio; note: potency is the fitted concentration of half-maximal effect). The procedure, abridged:
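Phospho-H2AX Ser139 measured by HTRF (ex 320 nm; em 665 and 620 nm) after 24 hr antibody incubation. Compounds, 15 concentrations, 0.76% DMSO, were applied to CHO-K1 cells for 3hr at 37C before lysis.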

A short description of experiment [3]: qHTS assay to identify small molecule agonists of H2AX - cell viability counter screen (AID 1224847; calls by dose curve; note: nearly all actives have a fitted effect of over 30% in size; note: potency is the fitted concentration of half-maximal effect). In short, it runs like this:
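Compounds tested at 15 concentrations were incubated 3 hr at 37C with wild-type CHO-K1 cells; cellular ATP-based luminescence (CellTiter-Glo) indicated viability.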

Experiment [4] in a line: qHTS assay to identify small molecule antagonists of the estrogen related receptor (ERR) signaling pathway from Tox21 library (AID 1224848). Note: nearly all actives have a fitted effect of over 50% in size. Note: potency is the fitted concentration of half-maximal effect. In short, it runs like this:
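ERR cell line, 2,000 cells/well. 6 h settle, then compound (DMSO) added; 18 h at 37 C; ONE-Glo luminescence after 30 min RT.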

Experiment [5] can be described thus: qHTS assay to identify small molecule agonists of the estrogen related receptor (ERR) signaling pathway from Tox21 library (AID 1224849; calls by dose curve; note: nearly all actives have a fitted effect of over 15% in size). To be noted: ERR reporter cell line, ONE-Glo luciferase, 18 h; at 92.4 µM (top of the series) unless noted. In short, it runs like this: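 Luciferase activity in ERR pathway reporter cells served as the agonist readout; exposure lasted 18 h at 37 C, with ONE-Glo detection after 30 min at room temperature.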

Experiment [6] is described as follows: qHTS RealTime-Glo MT Cell Viability Assay in HEK293 cells - 32 hour (AID 1224868). Note: nearly all actives have a fitted effect of over 50% in size. Note: potency is the fitted concentration of half-maximal effect. The procedure, abridged:
(§1)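 Nonlytic real-time viability readout: viable cells convert prosubstrate to NanoLuc substrate, giving luminescence proportional to live cell number. HEK293, 600 cells/well, compound added after 5 h, continuous culture at 37 C.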

Experiment [7] is described as follows: qHTS RealTime-Glo MT Cell Viability Assay in HepG2 cells - 40 hour (AID 1224870). Note: nearly all actives have a fitted effect of over 50% in size. Note: potency is the fitted concentration of half-maximal effect. The procedure, abridged: (§2)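 Real-time viability: cells seeded at 600 per well together with NanoLuc and cell-permeant prosubstrate, compounds added after 5 h incubation. Luminescence tracked at 0, 8, 16, 24, 32 and 40 h of exposure.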
The nature of experiment [8]: A CellTox Green Cytotoxicity Assay to monitor cytotoxicity in HEK293 cells - 40 hour (AID 1224871). Note: nearly all actives have a fitted effect of over 45% in size. Note: potency is the fitted concentration of half-maximal effect. The procedure, abridged:
(§3)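 Real-time, in one plate: 600 HEK293 cells/well with dead-cell DNA dye, pinned compound after 5 h, 37 C incubation over 40 h; viable cells give no appreciable fluorescence.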

A short description of experiment [9]: qHTS RealTime-Glo MT Cell Viability Assay in HEK293 cells - 16 hour (AID 1224872). Note: nearly all actives have a fitted effect of over 50% in size. Note: potency is the fitted concentration of half-maximal effect. The procedure, abridged:
as §1

Experiment [10] can be described thus: qHTS RealTime-Glo MT Cell Viability Assay in HEK293 cells - 40 hour (AID 1224874). Note: nearly all actives have a fitted effect of over 50% in size. Note: potency is the fitted concentration of half-maximal effect. The conditions noted are these: RealTime-Glo luminescence; max response: stronger effect = lower value. In short, it runs like this:
(§4)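 Kinetic, non-lysing viability readout. Seed HEK293 (600/well) with reagent, incubate 5 h at 37 C/5% CO2, pin 23 nL compound in DMSO, incubate at 37 C, read luminescence at 0, 8, 16, 24, 32, 40 h.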

Experiment [11] in a line: A CellTox Green Cytotoxicity Assay to monitor cytotoxicity in HEK293 cells - 24 hour (AID 1224875). Note: nearly all actives have a fitted effect of over 45% in size. Note: potency is the fitted concentration of half-maximal effect. In short, it runs like this: as §3
A short description of experiment [12]: A CellTox Green Cytotoxicity Assay to monitor cytotoxicity in HepG2 cells - 16 hour (AID 1224876). Note: nearly all actives have a fitted effect of over 45% in size. Note: potency is the fitted concentration of half-maximal effect. In short, it runs like this: (§5)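 Cytotoxicity was tracked as dead-cell DNA fluorescence in HepG2 cells treated with test compounds at 37 C; each time-point value comes from one kinetic series spanning 0, 8, 16, 24, 32 and 40 h.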
Experiment [13] is described as follows: qHTS RealTime-Glo MT Cell Viability Assay in HepG2 cells - 32 hour (AID 1224877). Note: nearly all actives have a fitted effect of over 55% in size. Note: potency is the fitted concentration of half-maximal effect. The procedure, abridged:
(§6)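 Luminescence read-out: viable HepG2 cells reduce a prosubstrate to a NanoLuc substrate, giving a signal proportional to live cell number. Reads taken at 0, 8, 16, 24, 32 and 40 h of compound exposure at 37 C.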

A short description of experiment [14]: A CellTox Green Cytotoxicity Assay to monitor cytotoxicity in HepG2 cells - 40 hour (AID 1224879). Note: nearly all actives have a fitted effect of over 40% in size. Note: potency is the fitted concentration of half-maximal effect. In short, it runs like this:
as §5

The nature of experiment [15]: qHTS RealTime-Glo MT Cell Viability Assay in HEK293 cells - 0 hour (AID 1224880). Note: nearly all actives have a fitted effect of over 45% in size. Note: potency is the fitted concentration of half-maximal effect. The procedure, abridged:
as §4

Experiment [16] in a line: qHTS RealTime-Glo MT Cell Viability Assay in HepG2 cells - 24 hour (AID 1224867). Note: nearly all actives have a fitted effect of over 50% in size. Note: potency is the fitted concentration of half-maximal effect. The procedure, abridged: as §6
The nature of experiment [17]: A CellTox Green Cytotoxicity Assay to monitor cytotoxicity in HEK293 cells - 0 hour (AID 1224869). Note: nearly all actives have a fitted effect of over 50% in size. The procedure, abridged: as §3
Experiment [18] is described as follows: qHTS RealTime-Glo MT Cell Viability Assay in HepG2 cells - 8 hour (AID 1224873). Note: nearly all actives have a fitted effect of over 55% in size. Note: potency is the fitted concentration of half-maximal effect. The procedure, abridged: as §2
Experiment [19] in a line: A CellTox Green Cytotoxicity Assay to monitor cytotoxicity in HepG2 cells - 24 hour (AID 1224878). Note: nearly all actives have a fitted effect of over 45% in size. Note: potency is the fitted concentration of half-maximal effect. In short, it runs like this: as §5
Experiment [20] in a line: qHTS assay to identify small molecule agonists of the hypoxia (HIF-1) signaling pathway (AID 1224846; active = well fitted activation curve with a large enough effect in the signal ratio in the repeat runs, not every such curve was filed as active; the % refers to the signal ratio). The procedure, abridged: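 ME-180 HRE-bla reporter cells; compounds in DMSO, 17 h at 37C; read-out beta-lactamase via CCF4-AM FRET.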

Each structure is given as a SMILES string. Where “and” joins values, the source holds several entries; their conditions need not be identical. Identical values can stand only once. Values without a mark were called inactive. Inconclusive results are not listed. Calls of active or inactive are those of the source. Unless noted, calls come from the whole dose curve; as a rule, active = well fitted curve in the direction sought with a large enough effect in the repeat runs; inconclusive = weak or mixed curves; inactive = no such curve, though single readings can be large; an effect the other way counts as inactive or inconclusive.
% is set by controls: 0 for no effect and ±100 for the full control effect.

`CCN1CCC2(CC1)COc1cc3c(cc12)N(C(=O)c1ccc(-c2ccc(-c4nnc(C)o4)cc2C)cc1)CC3`: the Potency in experiment [1] was 20.2 µM (active); in [3], 104 µM (active); in [4], 10 µM (active); in experiment [6], 11.3 µM (active); in experiment [7], 45.2 µM (active); in experiment [8] it was 40.3 µM (active). The Potency was 18 µM (active) in experiment [9]; 11.3 µM (active) in experiment [10]; 50.7 µM (active) in experiment [11]; 50.7 µM (active) in experiment [12]; 45.2 µM (active) in [13]; 45.2 µM (active) in [14]. Further, the Potency in experiment [15] is 25.4 µM (active). Besides, the Potency result in [2] is “inactive”. Moreover, the activity change, positive = activation in experiment [5] was -74.2%.
As for `C=Cc1cccc(CCl)c1`, the Potency entry in experiment [1], in experiment [2], in experiment [3], in experiment [16], in [6] and in experiment [17] was “inactive” each time. Moreover, the Potency result in experiment [7], in [8], in [9], in experiment [18], in experiment [11] and in experiment [12] was “inactive” in each case. Besides, the Potency result in experiment [13], in experiment [19] and in experiment [14] was “inactive” in each case. The max response in [10] was 4.68%.
Turning to `COc1ccc2c(c1OC)C(=O)O[C@@H]2[C@H]1c2cc3c(cc2CCN1C)OCO3`, the Potency entry in [1], in [2], in [3], in experiment [16], in [6] and in experiment [7] was “inactive” throughout. The Potency entry in experiment [8], in [9], in [18], in experiment [11], in [12] and in [19] was “inactive” throughout. In [14], the Potency result was “inactive”. The max response in [10] is 1.56%.
`C[C@]12Cc3cn[nH]c3C[C@@H]1CC[C@@H]1[C@@H]2CC[C@@]2(C)[C@H]1CC[C@]2(C)O`: the Potency was 8.49 µM (active) in experiment [1] and 26.6 µM (active) in [4]. In addition, the Potency entry in experiment [2], in experiment [3], in experiment [16], in [17], in [7] and in experiment [8] was “inactive” throughout. Also, the Potency result in experiment [18], in [11], in experiment [12], in experiment [13] and in experiment [15] was “inactive” each time. Besides, the activity change, positive = activation in experiment [5] was -42.2% [at 42.5 µM].
Take `COC(=O)/C=C(\C)OP(=O)(OC)OC`: the Potency entry in experiment [1], in experiment [2], in [3], in [16], in experiment [6] and in experiment [17] was “inactive” each time. In addition, the Potency result in experiment [7], in experiment [8], in experiment [9], in experiment [18], in [11] and in [12] was “inactive” throughout. Besides, the Potency entry in experiment [13], in experiment [19], in [14] and in [15] was “inactive” each time. In addition, the activity change, positive = activation in [5] was -31.3%. For the same compound, the max response in experiment [10] is -4%.
`COC(=O)c1cc(Oc2ccc(Cl)cc2Cl)ccc1[N+](=O)[O-]`: the Potency entry in experiment [1], in [2], in [20], in [7], in [8] and in experiment [18] was “inactive” each time. In addition, the Potency entry in experiment [11], in experiment [12], in experiment [13], in experiment [19], in experiment [14] and in experiment [15] was “inactive” each time.
On to `O=C1C[C@@H]2OCC=C3CN4CC[C@]56c7ccccc7N1[C@H]5[C@H]2[C@H]3C[C@H]46`, for which the Potency result in experiment [1], in experiment [2], in experiment [3], in [16], in experiment [7] and in experiment [8] was “inactive” each time. For the same compound, the Potency result in [18], in [11], in experiment [12], in experiment [19], in [14] and in experiment [15] was “inactive” throughout. In addition, the activity change, positive = activation in [5] was -3.01% [at 42.5 µM].
In the case of `Clc1ccc(C(c2ccc(Cl)cc2)C(Cl)Cl)cc1`, the Potency in experiment [1] is 49 µM (active); in experiment [2] it was 89.8 µM (active); in experiment [3], 80 µM (active); in experiment [6], 49.8 µM (active) and 43.6 µM (active); in experiment [8] it was 55.8 µM (active) and 49 µM (active); in experiment [9], 44.4 µM (active) and 43.6 µM (active). Also, the Potency in experiment [10] was 49.8 µM (active) and 43.6 µM (active). For the same compound, the activity change, positive = activation in experiment [5] is -36.3% and -43.8%. In addition, the Potency entry in experiment [17], in experiment [7], in experiment [18], in [12], in experiment [13] and in [19] was “inactive” throughout. Also, the Potency entry in experiment [14] and in experiment [15] was “inactive” in each case.
With `c1csc(-c2ccc(-c3cccs3)s2)c1`, the Potency entry in experiment [1], in experiment [2], in experiment [3], in experiment [16], in [6] and in [17] was “inactive” throughout. In addition, the Potency result in [7], in experiment [8], in experiment [9], in experiment [18], in [12] and in [13] was “inactive” in each case. The Potency entry in [19] and in experiment [14] was “inactive” each time. In experiment [10], the max response was -2.2%.
For the compound `Oc1cc(Cl)c(Cl)c(Cl)c1Cl`, the Potency result in experiment [1], in experiment [2], in experiment [16], in experiment [17], in experiment [7] and in experiment [8] was “inactive” throughout. The Potency result in experiment [18], in experiment [11], in [12], in [13], in [19] and in experiment [15] was “inactive” each time. Besides, the Potency was 49.3 µM (active) in experiment [3], 26.7 µM (active) in [4], 47.8 µM (active) in experiment [6] and 47.8 µM (active) in experiment [10]. Besides, the activity change, positive = activation in experiment [5] was -60.7%.
`CCCCN(CCCC)C(=S)[S-].CCCCN(CCCC)C(=S)[S-].[Ni+2]`: the Potency result in experiment [1], in [2], in experiment [3], in [4], in experiment [16] and in [6] was “inactive” throughout. Moreover, the Potency result in experiment [17], in [7], in experiment [8], in experiment [9], in experiment [18] and in [11] was “inactive” each time. In addition, the Potency entry in experiment [12], in experiment [19], in [14] and in experiment [15] was “inactive” each time. In addition, in experiment [5], the activity change, positive = activation is -0.422% [at 42.5 µM]. Also, the max response in [10] is -23%.
`CCC[CH2][Sn]([CH2]CCC)([CH2]CCC)[O][Sn]([CH2]CCC)([CH2]CCC)[CH2]CCC`: the Potency is 0.479 µM (active) in [1]; 0.278 µM (active) in experiment [2]; 0.278 µM (active) in experiment [3]; 0.377 µM (active) in experiment [4]; 0.603 µM (active) in [16]; 0.17 µM (active) in [6]. Also, the Potency is 0.537 µM (active) in experiment [7]; 0.302 µM (active) in experiment [8]; 0.214 µM (active) in experiment [9]; 0.956 µM (active) in experiment [18]; 0.151 µM (active) in [10]; 0.427 µM (active) in experiment [11]. The Potency in [12] is 0.603 µM (active); in [13] it was 0.537 µM (active); in experiment [19], 0.537 µM (active); in [14], 0.537 µM (active). Further, in [5], the activity change, positive = activation was -60.2% [at 8.39 µM]. Besides, the cytotoxicity in [17] was 2.58% [at 6.97 µM].

Source of the values: PubChem BioAssay (Tox21).
